About 7,600 (2.4%) of roughly 320,000 compounds were called active. About 3% were inconclusive and are not listed. This excerpt belongs to a sample that is enriched for actives. Values without a mark were called inactive. The call rests on the fitted dose curve; in most records, active means well fitted activation curve with a large enough effect; inconclusive means small, poorly fitted or top-dose-only effect; inactive means no such curve, though single readings can be large or run the other way.
Potency means the concentration at half of the fitted maximal effect.

A short description of this experiment: qHTS Assay for NPC1 Promoter Activators. Further: nearly all actives have a fitted effect of over 60% in size.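 On activation: reporter is driven by a mutant NPC1 promoter; % of control where 0% means no effect.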 The note with it: Huh7 NPC1 promoter luciferase reporter, 24 h; series mostly up to 9.22 µM; activation: at the top concentration. Put shortly: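 Quantitative HTS used a cell-based reporter: Huh7 cells stably bearing the NPC1 promoter upstream of luciferase were treated with compounds for 24 h, and promoter activation was read as luminescence.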
Background: Quantitative high-throughput screening tests each substance at several concentrations.
With `Cc1csc(=O)n1CCC(=O)OCC(=O)NNC(=O)c1ccc(Br)cc1`, the “activation” value was -1.37%. Still for that read-out and setting: to `Cn1ccsc1=NC(=O)c1cc(S(=O)(=O)N2CCOCC2)ccc1Cl` belongs -1.29%.

With `Cc1occc1-c1nnc(SCC(=O)NC2(C#N)CCCC2)n1C`, the “activation” value is -2.37%. `COc1cc(NC(=O)c2cccs2)ccc1NC(=O)c1ccccc1Cl`: the “activation” value is -1.42%.

Regarding `Cc1ccc(C(=O)Nc2nnc(-c3cccs3)s2)cc1C`, the Potency is 4.47 µM (active). Consider `CC(NC(=O)Nc1cccc([N+](=O)[O-])c1)c1ccc2c(c1)OCO2` (stereo unspecified), for which the “activation” value is -3.91%. With `CCCN(CC(=O)NC(=O)NC1CCCCC1)CC(=O)Nc1cc(Cl)ccc1Cl`, the “activation” value is -0.744%.

On to `CN(C)CCN=c1cc(-c2ccccc2)oc2ccc(Cl)cc12`, for which the Potency is 2.82 µM (active). Consider `N#CCCN(C(=O)COC(=O)C1CCN(c2ccc(C(F)(F)F)cn2)CC1)c1ccc(F)cc1`, for which the “activation” value is -1.26%. In the case of `Cc1cc(N=Nc2ccc3ccccc3c2)ccc1O`, the Potency is 2.24 µM (active). Consider `NC(=O)c1c(NC(=O)c2ccccc2)sc2c1CCCC2`, for which the Potency was 3.98 µM (active). As for `CN(Cc1cccnc1)C(=O)c1cc(COc2ccc3ncccc3c2)on1`, the “activation” value is -17.8%. Take `CC(=O)Nc1ccc(NC(=O)COc2ccc(-c3ccccc3)cc2)cc1`: the “activation” value is 4.85%. Regarding `COc1ccc(-c2noc(-c3ccc(C)cc3)n2)cc1`, the Potency is 2 µM (active). In the case of `O=c1c2ccccc2nc2n1C(CSc1ccc(Cl)cc1)CN2` (stereo unspecified), the “activation” value was 1.89%. Regarding `c1ccc(-c2cc(-c3ccccc3)[nH]n2)cc1`, the “activation” value was 26.3%. Still for that read-out and setting: as for `CC(C)(C)C(=O)OCc1nc(-c2ccc(O)c(O)c2)cs1`, the figure is -3.2%. Still for that read-out and setting: to `COc1ccc(NC(=O)c2ccc(C#CC(C)(C)O)cc2)cc1` belongs 8.18%; to `Cc1ccc(S(=O)(=O)N2CCCCC2)cc1NC(=O)c1cccnc1`, -2.18%.

Turning to `N#Cc1ccc(CSc2nnc3ccccn23)cc1`, the “activation” value is 0.241%. The same measure, in the same setting: to `CC(=O)NC12CC3CC(C1)CC(C(=O)N1CCN(C(=O)c4ccco4)CC1)(C3)C2` belongs 0.551%. As for `O=C(Nc1ccc2sc3ccccc3c(=O)c2c1)c1ccccc1Cl`, the Potency was 3.16 µM (active).

On to `Brc1ccc(-c2csc(N/N=C/c3cccnc3)n2)cc1`, for which the “activation” value was 3.01%. `O=C(CCNS(=O)(=O)c1ccccc1)NCCSc1ccc(Br)cc1`: the “activation” value is 0.759%.

In the case of `COc1ccc(/C=N/Nc2ccccc2C(=O)O)cc1`, the Potency is 0.0891 µM (active). For `CCOc1ccc(NC(=O)COC(=O)C2CCC(=O)N2)c([N+](=O)[O-])c1` (stereo unspecified), the “activation” value is 2.9%. Regarding `Cc1ccc(-c2cn(S(=O)(=O)c3cccc([N+](=O)[O-])c3)nc2N)cc1`, the “activation” value is -1.34%. Same read-out and setting: to `O=C(NNC(=O)c1cc2c(s1)CCCC2)c1ccccc1` belongs 21.2%. On to `Cc1cc(N/C=C\C(=O)c2ccc(Cl)c(Cl)c2)no1`, for which the Potency is 2.51 µM (active). Consider `O=C(NC1CCCCCC1)C1CCN(C(=O)c2ccc(Cl)cc2)CC1`, for which the “activation” value was -1.36%. On to `Cn1c(NC(=O)c2ccccc2)nc2ccccc21`, for which the Potency is 2.82 µM (active). On the same count and under the same terms, to `O=C(NCc1cccs1)c1ccc2c(c1)ncn2C1CCCC1` belongs 3.55 µM (active).

Turning to `CCOC(=O)c1sc(NC(=O)COc2ncnc3ccccc23)c(C(=O)OCC)c1C`, the “activation” value is 0.322%. On the same count and under the same terms, to `COC(=O)Cc1ccc(OCC(=O)NC2CCCC2)cc1` belongs 1.62%. Still for that read-out and setting: as for `Cc1noc(C)c1COc1ccc(C(=O)NCCOc2ccccc2)cc1`, the figure is 14%; as for `COc1ccccc1CC(=O)Nc1ccc(F)cc1F`, 1.66%. Still for that read-out and setting: as for `Cc1ccsc1C(=O)NC1CCCCC1C` (stereo unspecified), the figure is 0.949%; as for `Cc1cccc(C(=O)NC(=S)N2CCN(c3ccc([N+](=O)[O-])cc3)CC2)c1`, -0.538%.

For the compound `c1cnc(N2CCN(c3ccc4ccccc4n3)CC2)nc1`, the Potency was 1.41 µM (active). As to `CN(CCOc1ccccc1)C(=O)c1cc(COc2c(F)cccc2F)on1`, the “activation” value was -0.673%. Still for that read-out and setting: to `CCSc1ccccc1C(=O)Nc1ccc2c(c1)OCO2` belongs 7.76%. As to `Cc1c(/C=N\NC(=O)c2cc3ccccc3o2)c2ccccc2n1C`, the “activation” value is -28.8%.

`CCOc1ccc(Nc2nc(Cl)nc(N3CCN(c4ccc(OC)cc4)CC3)n2)cc1`: the “activation” value is -1.01%. Same read-out and setting: to `Cc1ccc(NC(=O)CN(C)C(=O)COC(=O)c2nccnc2N)cc1` belongs -1.17%. On to `COc1cccc(NC(=O)CN(C)C(=O)/C=C/c2cn(-c3ccccc3)nc2-c2cccs2)c1`, for which the “activation” value was -2.2%. The same measure, in the same setting: as for `NC(=O)COC(=O)c1sc2cc(F)ccc2c1Cl`, the figure is -0.631%. Same read-out and setting: as for `COC(=O)c1cccc(NC(=O)c2cccc(N3C(=O)CCC3=O)c2)c1`, the figure is -0.0039%.

`COc1ccc(CNC(=O)c2cc(=O)c3c(C)cc(C)cc3o2)cc1`: the “activation” value was 1.79%. Consider `COc1ccc2c(C)cc(SCC(=O)NCC3CCCO3)nc2c1` (stereo unspecified), for which the “activation” value is -1.53%. On the same count and under the same terms, as for `CNS(=O)(=O)c1ccc(C(=O)NCC(=O)NCCc2ccc3c(c2)OCCO3)cc1`, the figure is 0.876%; as for `CC(C)Cn1c(N)c(C(=O)COC(=O)C2CCCN2C(=O)c2cccs2)c(=O)n(C)c1=O` (stereo unspecified), -5.84%. Regarding `COc1ccccc1-c1cc(C(=O)N2CCCCC2)no1`, the Potency was 3.55 µM (active).

Turning to `CCOC(=O)CSc1nnc(CNc2nc(-c3ccccc3)cs2)n1C`, the “activation” value was -0.901%. On the same count and under the same terms, as for `COC(=O)c1ccc(C)c(NC(=O)C2CC(=O)N(C3CCCC(C)C3C)C2)c1` (stereo unspecified), the figure is -3.54%.

As for `CC1CCCCC12NC(=O)N(CC(=O)Nc1ccc(S(=O)(=O)Nc3ncccn3)cc1)C2=O` (stereo unspecified), the “activation” value was 1.23%.

For `COc1ccc2c(c1OC)C(=O)N(c1ccc(O)cc1)C2`, the Potency was 2.82 µM (active).

For `O=C(CN1CCCSc2ccccc21)N1CCN(S(=O)(=O)c2ccccc2)CC1`, the “activation” value is -2.36%. Still for that read-out and setting: to `Cc1nn2c(=O)cc(COC(=O)c3ccc(NC(=O)C(C)(C)C)cc3)nc2s1` belongs -1.52%. Still for that read-out and setting: to `CCOC(=O)c1c(C)[nH]c(C(=O)OCC(=O)N2CCCC2=O)c1C` belongs -3.33%; to `O=C(O)/C=C/c1ccc2c(c1)OCCO2`, -0.0021%. With `Cc1cccc(-n2cnc(C(=O)NNC(=S)Nc3ccccc3)c2)n1`, the “activation” value was -1.83%. With `COc1ccc(S(=O)(=O)N2CCOCC2)cc1NC(=O)Cc1c(F)cccc1Cl`, the “activation” value was -0.249%.

On to `COc1ccc(-c2cn3ccc(C)cc3n2)cc1`, for which the Potency was 0.112 µM (active). For `Cc1ccc(Nc2nnc(SCC(=O)c3cc4ccccc4o3)s2)cc1C`, the “activation” value is -2.6%. Same read-out and setting: as for `Clc1ccc(-n2nnnc2-c2cnc(-c3ccccn3)nc2-c2cccs2)cc1`, the figure is 0.256%; as for `CN(C)c1ccnc2sc3c(=O)n(Cc4ccccc4)cnc3c12`, 15.3%.
